Source: PubChem BioAssay (National Center for Advancing Translational Sciences (NCATS))
FEN1 inh = human FEN1 inhibition | P39748 | hit rate 0.35% among 390,000 | Recombinant FEN1 flap cleavage, fluorescence, 15 min | Potency, µM (top dose mostly 114 µM), inactives show at the highest dose activity change, negative = inhibition, hits mostly inhibitors; also: potency is read from the fitted curve at half-maximal effect; % is scaled to controls: 0 for no effect and ±100 for the full control effect; nearly all actives have a fitted effect of over 65% in size
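Potency values derive from four-parameter Hill fits of normalized qHTS data. The reaction used 10 nM FEN1 preincubated 15 min at room temperature with compound, then 50 nM DNA substrate, read at 0 and 15 min.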
TCR activator = T cell receptor activation; primary human leukocytes, anti-CD3, IL-2 HTRF, 48 h; AID 504894; Potency, µM (titrated, usually from 9.22 µM), inactives show at the highest dose activation of IL-2 secretion, most hits filed as activators; 330,000 tested, under 10 active; also: % of control where 0% means no effect
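Using a-CD3 beads without co-stimulation, primary human leukocytes were exposed to compounds for 48 hr. An HTRF IL-2 kit measured the cytokine, with europium-to-d2 energy transfer producing emission at 665nm upon 320nm excitation.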
VDR inh = inhibitors of human vitamin D receptor. VDR-SRC2-3 peptide fluorescence polarization, 2 h. hit rate 0.93% among 400,000. Potency, µM, without a hit: max response, negative = inhibition, most hits filed as inhibitors. P11473; also: potency is read from the fitted curve at half-maximal effect; % is scaled to controls: 0 for no effect and ±100 for the full control effect
Target sequence (P11473 whole entry, looked up): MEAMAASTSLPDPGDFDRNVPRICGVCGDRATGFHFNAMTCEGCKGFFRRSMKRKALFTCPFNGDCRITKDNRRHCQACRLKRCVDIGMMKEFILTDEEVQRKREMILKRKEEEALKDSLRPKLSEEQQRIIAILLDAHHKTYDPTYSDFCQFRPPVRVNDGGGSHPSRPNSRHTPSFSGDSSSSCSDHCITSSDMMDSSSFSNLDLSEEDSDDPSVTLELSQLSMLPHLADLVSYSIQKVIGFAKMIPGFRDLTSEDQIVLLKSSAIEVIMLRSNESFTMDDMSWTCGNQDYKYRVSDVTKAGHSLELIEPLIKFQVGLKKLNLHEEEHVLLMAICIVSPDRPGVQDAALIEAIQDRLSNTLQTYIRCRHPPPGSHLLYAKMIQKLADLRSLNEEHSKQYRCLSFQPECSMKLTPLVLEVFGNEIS
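Two reagent solutions held at 4 deg C in the dark were dispensed, compounds pinned at 23 nl, and the mixture incubated 2 h at room temperature. Read-out: fluorescence polarization of VDR–SRC2-3 peptide binding.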
PI5P4K alpha inh = PI5P4K alpha (human) kinase inhibition | max response, % | hit rate 1.2% among 330,000 | PI5P4Kalpha enzyme, ADP-Glo luminescence, 60 min; stronger effect = lower value | AID 652105 | P48426; active = max response of -50% or lower; inconclusive = between -30% and -50%; inactive = -30% or higher; also: value at the top dose of about 77 µM; % is scaled to controls: 0 for no effect and ±100 for the full control effect
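Luminescence from ADP-Glo served as readout of PI5P4Kalpha activity in a qHTS format. Reaction: enzyme, substrate, compound, ATP at 5 microM final, 60 min at RT.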
PLK1 PBD inh = PLK1 (human) polo-box domain binding inhibition; P53350; Plk1 PBD binding of FITC phosphopeptide, fluorescence polarization; Potency, µM, for inactives: max response, negative = inhibition, usual class: inhibitors; hit rate 2.8% among 360,000; AID 720504; also: potency is read from the fitted curve at half-maximal effect; series mostly up to about 57 µM; % is scaled to controls: 0 for no effect and ±100 for the full control effect; nearly all actives have a fitted effect of over 65% in size
WRN inhibitor = inhibitors of human WRN helicase | Q14191 | WRN helicase unwinding, fluorescent forked duplex, kinetic | Potency, µM (doses to about 114 µM), for the others: at the highest dose activity change, negative = inhibition, most hits filed as inhibitors | hit rate 0.46% among 360,000 | AID 651768; also: potency is read from the fitted curve at half-maximal effect; % is scaled to controls: 0 for no effect and ±100 for the full control effect; nearly all actives have a fitted effect of over 55% in size
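Fluorescence dequenching readout, ex 525 nm/em 598 nm, kinetic mode: forked duplex DNA (100 nM final) with adjacent fluorophore and quencher unwound by WRN (20 nM final) with 2 mM ATP. Compound preincubation 15 min, room temperature.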
* marks the source's active call; other numbers are inactive results; [ ] = dose if it differs, or a comment. Shown are actives, neighbours in structure and some others; about 3.7% of the full set was active somewhere. Unless noted, calls follow the shape of the dose curve; as a rule, active = well fitted curve in the direction sought with a large enough effect; inconclusive = small, poorly fitted or top-dose-only effect, or another doubt; inactive = no such curve, though single readings can be large; an effect the other way counts as inactive or inconclusive.

Results for O=C(Cc1ccccc1)NC(NNc1ccccc1)(C(F)(F)F)C(F)(F)F ?
FEN1 inh: -16%; TCR activator: 1%[46.1 µM]; VDR inh: inconclusive; PI5P4K alpha inh: -7; PLK1 PBD inh: 27µM*; WRN inhibitor: -11%

What do the screens show for `Nc1ncc(O)c(N)n1`?
VDR inh: -1%

Results for Cc1cc(C)c(NC(=O)CCS(=O)(=O)c2cc3c(cc2Cl)NC(=O)CO3)c(C)c1 ?
FEN1 inh: 5%; VDR inh: 10%

How did CC(=O)c1cccc(N2Cc3ccccc3C2=NC(=O)CCl)c1 do in these assays?
FEN1 inh: -10%; TCR activator: 4%; VDR inh: -30%; PI5P4K alpha inh: -70*; PLK1 PBD inh: 13µM*; WRN inhibitor: -19%

Results for Cc1oc2cc(O)ccc2c(=O)c1-c1nncn1-c1ccccc1 ?
FEN1 inh: -9%; VDR inh: 8%; PI5P4K alpha inh: inconclusive; PLK1 PBD inh: 30µM*; WRN inhibitor: inconclusive

How did Cc1cc(O)c(C=O)c2c1C(=O)Oc1c(C)c(O)c3c(c1O2)C(O)OC3=O (centres undefined) do in these assays?
VDR inh: 6.3µM*

How did Cc1nn(C)c(Cl)c1S(=O)(=O)N(Cc1ccco1)c1ncnc2nc[nH]c12 do in these assays?
FEN1 inh: -8%; VDR inh: -3%

What do the screens show for `Cc1cc(I)ccc1Nc1c(C(=O)NOCC2CC2)cc(F)c(F)c1F`?
VDR inh: -28%

Results for C#CCOCCOCCOCCNc1nc(N2CCN(C(=O)C(Cc3cc4ccccc4[nH]3)n3cc(C(N)C(C)CC)nn3)CC2)nc(N2CCN(C(=O)C(Cc3cc4ccccc4[nH]3)n3cc(C(N)C(C)CC)nn3)CC2)n1 (centres undefined) ?
FEN1 inh: inconclusive; TCR activator: 4%; VDR inh: 38%; PI5P4K alpha inh: -52*; PLK1 PBD inh: -6%; WRN inhibitor: -30%

How did COc1ccc(CCNC(=O)C2c3ccccc3C(=O)N2Cc2ccccc2)cc1OC (centres undefined) do in these assays?
FEN1 inh: -9%; VDR inh: -4%

What do the screens show for `COc1ccccc1CNC(=O)CC(C)C`?
FEN1 inh: -14%; VDR inh: inconclusive; PI5P4K alpha inh: inconclusive; PLK1 PBD inh: 12µM*; WRN inhibitor: 12%

How did O=C(Nc1cccc(Cl)c1N1CCOCC1)c1cccs1 do in these assays?
FEN1 inh: -19%; TCR activator: 6%; VDR inh: -23%; PI5P4K alpha inh: 0; PLK1 PBD inh: -19%; WRN inhibitor: -1%

What do the screens show for `Cc1ccc(N2CCN(C(=S)c3ccc(-c4ccccc4[N+](=O)[O-])o3)CC2)cc1`?
FEN1 inh: -3%; TCR activator: -4%; VDR inh: inconclusive; PI5P4K alpha inh: -3; PLK1 PBD inh: 9.5µM*; WRN inhibitor: -23%

What do the screens show for `O=C1OCc2nc3cc4c(cc3c(-c3ccc(F)cc3)c21)OCO4`?
FEN1 inh: 8%; TCR activator: -4%; VDR inh: inconclusive; PI5P4K alpha inh: -7; PLK1 PBD inh: 24µM*; WRN inhibitor: 2%
